Source: the supplement of paper PMC11732987, “Enantioselective OTUD7B fragment discovery through chemoproteomics screening and high-throughput optimisation” (Communications Chemistry, 2025)

Assays:
Test in all cases: log2 ratio of Biotin-Ahx-Ub-VS probe labelling (fragment/DMSO); higher = less target engagement (more negative = stronger competition), active = hit call of the paper (q ≤ 0.05, log2 ratio ≤ -1)
Conditions in all cases: compound concentration: 200 uM; treatment time: 3 h
USP19 = target: T1, USP19 (UniProt O94966)
T1 sequence (whole entry): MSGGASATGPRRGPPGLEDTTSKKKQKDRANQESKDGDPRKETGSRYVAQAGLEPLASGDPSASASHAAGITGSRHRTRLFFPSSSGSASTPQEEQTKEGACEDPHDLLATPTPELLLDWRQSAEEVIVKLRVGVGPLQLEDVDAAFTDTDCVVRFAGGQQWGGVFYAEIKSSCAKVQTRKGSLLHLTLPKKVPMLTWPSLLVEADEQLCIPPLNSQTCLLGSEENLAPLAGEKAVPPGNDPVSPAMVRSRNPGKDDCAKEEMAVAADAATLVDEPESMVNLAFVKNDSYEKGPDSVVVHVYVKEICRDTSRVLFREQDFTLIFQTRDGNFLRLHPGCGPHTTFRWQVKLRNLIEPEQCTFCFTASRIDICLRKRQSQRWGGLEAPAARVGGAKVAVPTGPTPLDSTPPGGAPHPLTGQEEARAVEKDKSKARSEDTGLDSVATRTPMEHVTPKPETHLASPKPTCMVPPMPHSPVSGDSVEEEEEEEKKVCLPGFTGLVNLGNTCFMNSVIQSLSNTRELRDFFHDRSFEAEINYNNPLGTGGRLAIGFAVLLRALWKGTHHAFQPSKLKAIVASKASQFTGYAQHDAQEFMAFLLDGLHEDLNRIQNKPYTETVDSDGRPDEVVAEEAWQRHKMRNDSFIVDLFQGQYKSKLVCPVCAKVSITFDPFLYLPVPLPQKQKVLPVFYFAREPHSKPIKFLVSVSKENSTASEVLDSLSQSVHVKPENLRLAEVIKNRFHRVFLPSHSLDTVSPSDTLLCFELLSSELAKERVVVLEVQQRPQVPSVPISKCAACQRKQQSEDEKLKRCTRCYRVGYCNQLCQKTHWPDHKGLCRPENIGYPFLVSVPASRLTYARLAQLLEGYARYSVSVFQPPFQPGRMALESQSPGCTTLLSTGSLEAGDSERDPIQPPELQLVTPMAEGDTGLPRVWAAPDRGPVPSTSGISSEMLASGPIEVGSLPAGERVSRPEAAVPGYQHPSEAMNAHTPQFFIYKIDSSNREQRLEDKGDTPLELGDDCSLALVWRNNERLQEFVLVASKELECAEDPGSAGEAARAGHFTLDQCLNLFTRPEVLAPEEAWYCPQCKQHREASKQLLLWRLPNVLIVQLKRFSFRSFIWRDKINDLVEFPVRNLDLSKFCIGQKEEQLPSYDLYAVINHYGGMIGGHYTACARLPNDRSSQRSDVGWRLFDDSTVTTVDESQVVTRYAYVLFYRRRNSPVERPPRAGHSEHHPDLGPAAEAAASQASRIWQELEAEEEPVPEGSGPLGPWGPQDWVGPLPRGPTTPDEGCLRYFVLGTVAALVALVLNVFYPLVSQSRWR
Method in brief: (§1)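 In triplicate, 495 µg of HEK293T lysate per sample was incubated with fragment at 200 µM or vehicle for 3 h. Biotin-Ahx-Ub-VS was then added to 0.5 µM final for 1 h, and labelled DUBs were captured with NeutrAvidin, digested with LysC and trypsin, and measured by diaPASEF LC-MS/MS. Data are average log2 fragment/vehicle ratios by unpaired t-test from global-median-normalised Spectronaut label-free quantities, restricted to proteins with ≥2 unique peptides.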

USP22 = target: T2, USP22 (UniProt Q9UPT9)
T2 sequence (whole entry): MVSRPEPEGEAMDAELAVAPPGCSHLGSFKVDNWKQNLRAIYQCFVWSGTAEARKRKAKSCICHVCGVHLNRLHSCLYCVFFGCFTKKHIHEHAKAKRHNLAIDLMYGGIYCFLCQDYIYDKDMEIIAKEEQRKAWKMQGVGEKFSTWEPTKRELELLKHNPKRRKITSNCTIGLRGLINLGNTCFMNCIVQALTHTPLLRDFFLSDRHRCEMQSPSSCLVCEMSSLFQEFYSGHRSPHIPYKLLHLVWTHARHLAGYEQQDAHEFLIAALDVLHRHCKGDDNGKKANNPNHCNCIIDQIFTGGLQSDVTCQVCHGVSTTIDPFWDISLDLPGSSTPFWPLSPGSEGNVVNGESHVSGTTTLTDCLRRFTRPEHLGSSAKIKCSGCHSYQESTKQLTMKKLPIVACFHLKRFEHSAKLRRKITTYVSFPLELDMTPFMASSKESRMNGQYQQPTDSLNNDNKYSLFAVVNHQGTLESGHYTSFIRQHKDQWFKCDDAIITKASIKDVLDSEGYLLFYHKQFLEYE
Method in brief: as §1

USP24 = USP24 (UniProt Q9UPU5)
Method in brief: as §1

USP25 = target: T3, USP25 (UniProt Q9UHP3)
T3 sequence (whole entry): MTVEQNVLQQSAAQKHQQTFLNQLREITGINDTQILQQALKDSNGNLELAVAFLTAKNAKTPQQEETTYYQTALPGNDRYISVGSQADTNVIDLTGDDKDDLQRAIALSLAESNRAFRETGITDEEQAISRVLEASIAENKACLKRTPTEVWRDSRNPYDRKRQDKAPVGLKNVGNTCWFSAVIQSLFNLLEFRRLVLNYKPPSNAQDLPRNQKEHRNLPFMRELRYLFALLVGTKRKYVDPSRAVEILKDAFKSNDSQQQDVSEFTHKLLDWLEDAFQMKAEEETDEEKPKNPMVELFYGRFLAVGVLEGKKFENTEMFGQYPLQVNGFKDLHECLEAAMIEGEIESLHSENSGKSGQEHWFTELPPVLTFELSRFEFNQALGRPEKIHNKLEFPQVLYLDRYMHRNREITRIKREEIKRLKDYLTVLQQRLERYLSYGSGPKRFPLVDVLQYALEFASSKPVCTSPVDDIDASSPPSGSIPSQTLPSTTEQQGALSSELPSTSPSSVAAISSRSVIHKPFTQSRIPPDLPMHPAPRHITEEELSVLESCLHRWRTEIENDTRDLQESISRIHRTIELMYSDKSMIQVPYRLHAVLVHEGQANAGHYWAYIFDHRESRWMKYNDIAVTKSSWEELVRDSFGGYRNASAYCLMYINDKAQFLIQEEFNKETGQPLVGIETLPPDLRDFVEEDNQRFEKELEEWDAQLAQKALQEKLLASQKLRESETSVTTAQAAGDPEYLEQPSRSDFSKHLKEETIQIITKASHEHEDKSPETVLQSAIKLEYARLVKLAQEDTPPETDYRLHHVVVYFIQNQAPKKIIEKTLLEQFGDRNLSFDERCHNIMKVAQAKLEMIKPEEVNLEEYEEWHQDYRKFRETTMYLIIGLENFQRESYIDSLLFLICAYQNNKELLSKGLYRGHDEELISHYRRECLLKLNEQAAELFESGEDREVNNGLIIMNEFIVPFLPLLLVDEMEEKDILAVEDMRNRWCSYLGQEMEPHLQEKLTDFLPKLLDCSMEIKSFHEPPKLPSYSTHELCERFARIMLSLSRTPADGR
Method in brief: as §1

USP28 = target: T4, USP28 (UniProt Q96RU2)
T4 sequence (whole entry): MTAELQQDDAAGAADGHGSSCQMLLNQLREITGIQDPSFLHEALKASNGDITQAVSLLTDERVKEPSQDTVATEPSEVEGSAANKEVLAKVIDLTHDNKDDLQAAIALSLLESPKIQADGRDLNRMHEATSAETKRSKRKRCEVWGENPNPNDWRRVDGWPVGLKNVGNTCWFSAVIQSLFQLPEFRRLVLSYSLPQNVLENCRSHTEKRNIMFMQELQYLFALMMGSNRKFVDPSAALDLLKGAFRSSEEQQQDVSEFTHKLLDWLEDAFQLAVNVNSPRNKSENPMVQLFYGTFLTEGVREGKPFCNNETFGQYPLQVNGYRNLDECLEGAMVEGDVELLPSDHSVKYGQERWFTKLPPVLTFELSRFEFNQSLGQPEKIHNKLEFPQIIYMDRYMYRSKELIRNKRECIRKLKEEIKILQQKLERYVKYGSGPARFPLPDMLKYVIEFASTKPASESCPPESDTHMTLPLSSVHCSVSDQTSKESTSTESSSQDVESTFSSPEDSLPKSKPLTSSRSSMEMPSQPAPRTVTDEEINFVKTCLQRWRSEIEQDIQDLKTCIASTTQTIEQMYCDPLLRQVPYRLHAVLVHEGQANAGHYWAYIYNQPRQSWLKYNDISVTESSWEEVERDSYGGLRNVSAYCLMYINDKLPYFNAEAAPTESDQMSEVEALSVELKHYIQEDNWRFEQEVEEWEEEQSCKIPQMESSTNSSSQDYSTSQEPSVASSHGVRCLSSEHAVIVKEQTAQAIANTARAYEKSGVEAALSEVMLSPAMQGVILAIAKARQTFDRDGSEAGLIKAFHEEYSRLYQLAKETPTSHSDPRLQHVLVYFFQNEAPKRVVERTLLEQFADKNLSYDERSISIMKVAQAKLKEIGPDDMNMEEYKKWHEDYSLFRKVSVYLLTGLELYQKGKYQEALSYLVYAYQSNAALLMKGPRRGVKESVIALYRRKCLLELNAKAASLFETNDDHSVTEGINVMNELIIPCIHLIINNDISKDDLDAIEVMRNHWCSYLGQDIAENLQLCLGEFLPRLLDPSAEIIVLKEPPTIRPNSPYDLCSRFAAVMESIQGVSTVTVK
Method in brief: as §1

Measured: log2 ratio of Biotin-Ahx-Ub-VS probe labelling

USP24, sequence (Q9UPU5 whole entry): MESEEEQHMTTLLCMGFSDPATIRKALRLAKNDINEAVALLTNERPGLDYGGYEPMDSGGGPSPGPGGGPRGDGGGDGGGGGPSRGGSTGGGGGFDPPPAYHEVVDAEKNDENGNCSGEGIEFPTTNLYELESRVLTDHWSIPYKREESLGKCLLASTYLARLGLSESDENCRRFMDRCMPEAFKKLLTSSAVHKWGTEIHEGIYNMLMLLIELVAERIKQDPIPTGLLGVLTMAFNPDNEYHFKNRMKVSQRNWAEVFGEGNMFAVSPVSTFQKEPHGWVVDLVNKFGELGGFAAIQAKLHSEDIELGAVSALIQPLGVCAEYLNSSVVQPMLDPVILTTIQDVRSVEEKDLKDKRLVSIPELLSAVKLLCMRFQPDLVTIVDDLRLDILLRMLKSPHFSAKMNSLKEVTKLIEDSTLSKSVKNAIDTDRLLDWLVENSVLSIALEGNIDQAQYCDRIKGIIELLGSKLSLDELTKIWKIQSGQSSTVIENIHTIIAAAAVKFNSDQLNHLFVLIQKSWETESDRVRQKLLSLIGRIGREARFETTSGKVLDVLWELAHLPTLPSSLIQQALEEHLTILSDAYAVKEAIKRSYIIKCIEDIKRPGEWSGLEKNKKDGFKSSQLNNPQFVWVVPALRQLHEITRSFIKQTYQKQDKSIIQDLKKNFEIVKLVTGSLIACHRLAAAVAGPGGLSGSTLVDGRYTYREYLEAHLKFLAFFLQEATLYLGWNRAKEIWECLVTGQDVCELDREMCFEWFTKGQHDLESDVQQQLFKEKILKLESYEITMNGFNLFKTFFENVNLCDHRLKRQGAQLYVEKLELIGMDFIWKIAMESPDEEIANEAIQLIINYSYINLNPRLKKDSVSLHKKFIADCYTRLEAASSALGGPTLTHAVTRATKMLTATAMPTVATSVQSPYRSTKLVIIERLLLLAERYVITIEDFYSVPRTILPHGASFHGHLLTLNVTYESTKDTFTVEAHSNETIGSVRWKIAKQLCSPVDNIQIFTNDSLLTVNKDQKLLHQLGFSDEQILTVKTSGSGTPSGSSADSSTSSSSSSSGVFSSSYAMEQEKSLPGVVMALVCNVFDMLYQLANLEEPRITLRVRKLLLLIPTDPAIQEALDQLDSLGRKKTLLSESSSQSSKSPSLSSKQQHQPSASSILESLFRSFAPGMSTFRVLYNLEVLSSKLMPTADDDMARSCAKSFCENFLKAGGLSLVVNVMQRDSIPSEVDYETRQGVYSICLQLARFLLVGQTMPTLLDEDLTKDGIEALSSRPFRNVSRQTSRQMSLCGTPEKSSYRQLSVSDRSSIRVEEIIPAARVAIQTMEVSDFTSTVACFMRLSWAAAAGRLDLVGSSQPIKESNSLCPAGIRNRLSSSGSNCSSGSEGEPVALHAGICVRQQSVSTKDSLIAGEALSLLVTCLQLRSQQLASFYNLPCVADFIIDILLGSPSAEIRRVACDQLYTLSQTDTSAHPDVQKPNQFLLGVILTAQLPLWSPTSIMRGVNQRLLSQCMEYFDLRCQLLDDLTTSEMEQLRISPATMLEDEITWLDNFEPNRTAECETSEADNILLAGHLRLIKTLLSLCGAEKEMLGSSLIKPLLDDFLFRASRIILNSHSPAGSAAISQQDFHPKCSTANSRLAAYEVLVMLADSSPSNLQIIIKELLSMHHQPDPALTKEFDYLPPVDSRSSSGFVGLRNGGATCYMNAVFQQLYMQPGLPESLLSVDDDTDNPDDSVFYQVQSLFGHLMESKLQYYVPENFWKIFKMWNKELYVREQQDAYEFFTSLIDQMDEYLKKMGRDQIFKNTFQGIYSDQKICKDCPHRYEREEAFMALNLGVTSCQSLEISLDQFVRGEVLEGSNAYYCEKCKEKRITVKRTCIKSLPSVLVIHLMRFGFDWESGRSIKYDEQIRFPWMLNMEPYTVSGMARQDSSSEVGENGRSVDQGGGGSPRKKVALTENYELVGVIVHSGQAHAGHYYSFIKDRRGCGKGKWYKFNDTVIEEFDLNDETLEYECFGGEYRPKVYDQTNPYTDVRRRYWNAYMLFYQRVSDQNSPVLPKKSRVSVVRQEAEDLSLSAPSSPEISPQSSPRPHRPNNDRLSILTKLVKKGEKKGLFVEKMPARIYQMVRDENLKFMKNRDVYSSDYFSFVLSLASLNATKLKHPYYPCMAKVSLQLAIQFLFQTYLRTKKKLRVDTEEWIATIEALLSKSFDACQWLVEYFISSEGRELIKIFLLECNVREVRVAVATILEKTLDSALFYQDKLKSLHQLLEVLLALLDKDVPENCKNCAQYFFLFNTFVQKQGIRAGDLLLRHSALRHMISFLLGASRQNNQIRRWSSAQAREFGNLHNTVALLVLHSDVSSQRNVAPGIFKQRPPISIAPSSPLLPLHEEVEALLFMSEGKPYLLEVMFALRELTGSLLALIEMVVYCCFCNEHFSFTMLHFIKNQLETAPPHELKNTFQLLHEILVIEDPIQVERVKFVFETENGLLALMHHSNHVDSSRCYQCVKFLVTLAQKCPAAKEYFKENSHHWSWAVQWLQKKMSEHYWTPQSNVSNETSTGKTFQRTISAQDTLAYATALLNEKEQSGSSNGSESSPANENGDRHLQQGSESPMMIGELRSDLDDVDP

CC(NC(=O)CCl)c1cccc(Cl)c1 (stereo not given)
inactive: USP19 -0.35 | USP22 -0.146 | USP24 -0.342 | USP25 -0.639 | USP28 -0.845
